# Reference: ChEMBL document CHEMBL3988442, “University of Dundee, Small-Polar-MMV Screening Library” (2021)
# Among all 48,000 compounds or so, about 13,000 (27%) showed an effect of 50% or more. Some of the results follow.
# Test system: Wolbachia pipientis
# Assay: Anti-Wolbachia Cell-Based Screen
# Assay type: functional
# Set-up: scale not given: in the data most compounds retested in dose-response had high values
# Settings: 5 µM
row,Structure (SMILES),Percent Effect [%]
1,COCCOC(=O)N1C[C@H]2CC[C@@H]1CN(C1Cc3ccccc3C1)C2,9.586
2,CCN1CCC(N2CCN(c3cc(-c4nc(C)no4)ccn3)CC2)CC1,10.41
3,O=C(O)c1ccc(CCNC(=O)C2(O)Cc3ccccc3C2)cc1,0.991
4,NC(=O)N1CCCN(CC(=O)NCCc2c(F)cccc2F)CC1,-7.896
5,Cc1ccc(NC(=O)c2cccc(N(C)C)c2)nc1,-7.622
6,CCc1n[nH]c(C2CN(C(=O)Cc3ccc(C)nc3)CCO2)n1 (configuration not stated),17.82
7,O=C(c1cnc(C2CC2)s1)N1CCCCC1Cn1cccn1 (configuration not stated),5.861
8,CNCC(=O)N1CCCC1c1cncc(Oc2ccc(F)cc2)n1.Cl (configuration not stated),105.9
9,CC(=O)Nc1nc(C2CCN(C(=O)c3ccncc3)CC2)cs1,108.8
10,O=C(c1ccco1)N1C(CN2CCOCC2)[C@]2(O)CC[C@H]1CC2 (some centres not stated),107
11,CC(NC(=O)CN(C)C(C)C)c1ccc(Oc2cccnc2)c(F)c1 (configuration not stated),102.4
12,Cc1cc(CN(C)C(=O)NCc2ccnc(SC(C)(C)C)c2)no1,-6.174
13,O=C(c1ccc(-n2ccnc2)nn1)N1CCCC1CCc1ccccc1 (configuration not stated),7.406
14,Cc1ccc2nc(C)c(C)c(C(=O)NCCCn3cnnc3)c2c1,-1.384
15,CCOc1ccccc1CCNC(=O)NCC(O)c1cccs1 (configuration not stated),-11.69
16,CCCNC(=O)COc1cc(C)c2c(C)nn(-c3ccc(C)cc3)c2n1,109.7
17,O=C(Nc1ccc(-c2csnn2)cc1)N1CC[C@H](O)C1,-5.302
18,CC(C)(C)c1cn(C2CCN(C(=O)c3cncnc3)CC2)nn1,8.941
19,CC(C)=CCn1ncc(N2CCCCC2)cc1=O,8.054
20,CC(C)C(=O)Nc1ccc(Oc2ccc3c(c2)OCO3)nc1,107.3
21,COCCN(Cc1noc(-c2ccc(OC)cc2)n1)C1CC1,20.29
22,c1cncc(OCCNC2Cc3ccccc3C2)c1,2.244
